About 2,000 (36%) of roughly 5,500 compounds were called active. About 18% were inconclusive and are not listed. No stated cut-off is given here; in the data, active means normalized growth mostly below about 0.91 (no sharp cut-off); inconclusive means no clear call, values can overlap the other calls; inactive means mostly above about 0.92. Some of the results follow.
Experiment: chemical genetic growth profiling, strain panel (AID 1159580);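 further: tested at 20 µM; growth read once vehicle control cultures reached saturation at 30 °C; 1 = growth at the plate median or of vehicle wells; lower values mean less growth of the strain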
Conditions: S. cerevisiae deletion strains, growth OD

Measured: normalized growth

CNCC(O)c1ccc(O)cc1 (stereo not given)
inactive: locus YAL013W, strain DEP1, hits give low values 1.03 | locus YAL040C, strain CLN3, hits give low values 1.02 | locus YCL061C, strain MRC1 (second series), hits give low values 1 | locus YDR363W, strain ESC2, hits give low values 1.01 | locus YER002W, strain NOP16, hits give low values 1.02 | locus YGR078C, strain PAC10, hits give low values 1.02 | locus YJR075W, strain HOC1, hits give low values 1.01 | locus YMR263W, strain SAP30, hits give low values 1 | locus YMR307W, strain GAS1, hits give low values 1.04 | locus YNL128W, strain TEP1, hits give low values 1.03 | locus YNL175C, strain NOP13, hits give low values 1.02 | locus YNL197C, strain WHI3, hits give low values 1.01 | locus YNL224C, strain SQS1, hits give low values 0.999 | locus YOR083W, strain WHI5 (second series), hits give low values 1.02 | locus YPL241C, strain CIN2, hits give low values 1

Reference: PubChem BioAssay AID1159580 (chemical genetic matrix, 2015)
